Shown are actives, neighbours in structure and some others; about 31% of the full set was active somewhere.
CYP2C19 activ: human CYP2C19 activators, primary screen, biochemical, luminescence. Cytochrome P450 2C19 (Homo sapiens), P33261. recombinant CYP2C19, luciferin-H EGE luminescence; stronger effect = higher value; 0 = fully inhibited enzyme, 1 = untreated enzyme. activation factor at 5 µM. 96,000 tested, under 10 active. AID 1025, 2008;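 active = activation factor of at least 2 at 5 µM in the primary screen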
Target sequence (P33261 whole entry, looked up): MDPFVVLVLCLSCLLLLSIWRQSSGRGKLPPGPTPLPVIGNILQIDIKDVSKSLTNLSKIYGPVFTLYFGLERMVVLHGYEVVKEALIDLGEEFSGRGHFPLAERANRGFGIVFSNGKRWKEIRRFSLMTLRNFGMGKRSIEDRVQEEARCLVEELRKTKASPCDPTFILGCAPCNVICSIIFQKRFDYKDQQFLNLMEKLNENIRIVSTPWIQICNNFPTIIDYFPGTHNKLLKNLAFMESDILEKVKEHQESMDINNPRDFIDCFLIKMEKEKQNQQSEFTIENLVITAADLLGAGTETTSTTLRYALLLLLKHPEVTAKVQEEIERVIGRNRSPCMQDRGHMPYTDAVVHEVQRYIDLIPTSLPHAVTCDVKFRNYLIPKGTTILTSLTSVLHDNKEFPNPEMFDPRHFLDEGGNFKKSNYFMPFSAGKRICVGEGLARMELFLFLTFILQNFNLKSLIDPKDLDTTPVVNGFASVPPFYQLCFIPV
CYP2C19 inh: blockers of cytochrome P450 2C19 activity – biochemical, luminescence, ADME assay, primary screen | CYP2C19 Supersomes, luciferin-H EGE luminescence, 30 min | actives 21% (n = 96,000) | AID 778, 2007 | inhibition, % at 5 µM;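 active = CYP2C19 inhibition above a set limit at 5 µM in the primary screen, cut at about 50% in these data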
CYP2C9 inh: blockers of cytochrome P450 2C9 activity – biochemical, luminescence, ADME assay, primary screen; P11712; AID 777, 2007; CYP2C9 Supersomes, luciferin-H conversion; inhibition, % at 5 µM; actives 20% (n = 96,000);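 active = blocking of liver enzyme CYP2C9 beyond about 50% at 5 µM, limit read from the data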
CYP2C9 activ: human CYP2C9 activators, primary screen, biochemical, luminescence | Cytochrome P450 2C9 (Homo sapiens), P11712 | recombinant CYP2C9, luciferin-H conversion; stronger effect = higher value; factor 1 = untreated enzyme, 0 = blocked | activation factor at 5 µM | actives 1.4% (n = 96,000);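 active = activation factor of 2 or more for CYP2C9 at a 5 µM dose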
Of the large screens only hits and unclear results are named; the others gave an inactive call.

O=C(CCl)Nc1cccc(-c2cnc3ccccc3n2)c1	CYP2C19 inh 79.8
CC(=O)c1cccc(NC(=O)C2CCCN(S(=O)(=O)c3ccc(F)cc3)C2)c1 (stereo not given)	CYP2C19 inh 87, CYP2C9 inh 76
COc1ccc(CNC(=O)c2c(N)n(CCCN3CCOCC3)c3nc4ccccc4nc23)cc1	CYP2C19 inh 74.9
N#CCCN(C(=O)CSc1nc(-c2ccccc2)cn1N)c1ccc(F)cc1	none
CC(=O)Nc1ccc(S(=O)(=O)N2CCN=C2C)cc1	none
CCOC(=O)CNC1CC(=O)N(c2cccc(Cl)c2)C1=O (stereo not given)	none
O=C(Oc1cccc2cccnc12)c1ccc2c(c1)OCCO2	CYP2C9 activ 3.3
O=C(Nc1ccncc1)C1CCCN(S(=O)(=O)c2cccc3cccnc23)C1 (stereo not given)	CYP2C19 inh 98.7, CYP2C9 inh 94.2
CCc1ccccc1Nc1nc(N)nc(CSCC(=O)c2cc(C)n(C)c2C)n1	CYP2C19 inh 85, CYP2C9 inh 66
O=C(CCN1CCc2ccccc2C1)Nc1ccccc1	CYP2C19 inh 91, CYP2C9 inh 60
CCOc1ccc(NC(=O)CCN2CCN(c3ccccc3F)CC2)cc1	CYP2C19 inh 51, CYP2C9 inh 68
COc1ccc(CCNC(=O)c2[nH]c(C)c(C(C)=O)c2C)cc1	CYP2C19 inh 50, CYP2C9 inh 73
CN(C(=O)CSc1nc(-c2ccccc2)cn1N)C(c1ccccc1)c1ccccc1	CYP2C9 inh 76
COc1cc(S(=O)(=O)NCc2ccccc2)ccc1F	CYP2C19 inh 98.2, CYP2C9 activ 2.2
O=C(Cc1cccs1)Nc1cccnc1	none
Cc1onc(-c2c(F)cccc2Cl)c1C(=O)Nc1nnc(C2CC2)s1	CYP2C19 inh 62, CYP2C9 inh 63
O=C(N/N=C/c1ccc2c(c1)OCO2)c1ccccn1	none
O=C(O)CCCCCNCc1ccncc1	none
C=CCn1c(SCCOc2ccc(OC)cc2)nnc1C(CO)NC(=O)c1ccc(OC)cc1 (stereo not given)	CYP2C9 inh 88.3
CCCNC(=O)c1ccc(CNc2c(N3CCC(C(=O)OCC)CC3)c(=O)c2=O)cc1	none
CCOC(=O)CC1=C(C(=O)OCC)C(c2ccc(OC)c(OC)c2)C(C#N)=C(N)O1 (stereo not given)	CYP2C19 inh 74, CYP2C9 inh 87
CCOC(=O)NC(Nc1cc(C)ccn1)(C(F)(F)F)C(F)(F)F	CYP2C19 inh 54.5
CCCn1c(SCc2cc(=O)[nH]c3ccccc23)nc2c1c(=O)n(C)c(=O)n2C	none
c1cnc(N2CCN(c3ncnc4c3oc3ccccc34)CC2)nc1	none
COC(=O)c1ccc(C(=O)OC)c(NC(=O)CN2CCN(c3ccccc3)CC2)c1	none
CC1(C)CC(=O)C=C(NCc2ccccc2)C1	none
COC(=O)c1cc(CN2CCN(c3ccccc3C)CC2)ccc1O	CYP2C9 inh 50.8
CC(C)OC(=O)CCc1nc2ccccc2[nH]c1=O	CYP2C19 inh 76.0
Cc1ccc(S(=O)(=O)c2cnc(-c3ccccc3)nc2Oc2ccccc2)cc1	none
O=C1C2C3C=CC(C2C(=O)N1CCCO)C1C2C(=O)N(CCCO)C(=O)C2C31 (stereo not given)	none
COc1ccccc1C(=O)Nc1c2c(nn1-c1cccc(C)c1C)CS(=O)C2 (stereo not given)	none
N#CNC1=NCN(Cc2ccccc2)CN1	none
COc1cc(SC)ccc1C(=O)NC1CCCCC1	none
Cc1[nH]c2ccc(C(=O)OCCN(C)C)cc2c1C	CYP2C19 inh 86
CCCNC(=O)Cn1cccc1C(=O)c1ccccc1	none
O=C(Nc1ccccc1)NC1CS(=O)(=O)CC1O (stereo not given)	none
COc1ccc(S(=O)(=O)CCC(=O)NCCc2ccc(C)cc2)cc1	CYP2C19 inh 57, CYP2C9 inh 75
COc1cc(-c2nnc(SCC3(c4ccccc4)OCCO3)o2)cc(OC)c1OC	CYP2C19 inh 76
